Compound activity as filed in PubChem BioAssay.
Sampled rows, rich in hits. Any-hit rate of the full collection: about 1.4%.
IDE cell inh: cellular human IDE inhibition; P14735; inhibition, % at 5.59 µM; HEK cells, FAbetaB cleavage, fluorescence polarization; 0.41% of 320,000 active; AID 434962;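 active means percent inhibition above the average of all tested compounds plus 3 SD, set per screening campaign, cut at about 16% in these data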;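 further: IDE supplied by intact live HEK cells; FP after avidin binding of uncleaved biotin substrate so inhibition keeps polarization high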
CRFBP-R2 agonist: CRF-BP/CRF-R2 complex agonism. HEK293 CRF-R2/CRF-BP, calcium dye fluorescence (FLIPR); percent of saturating CRF peptide response. activation, % at 13.2 µM. 0.46% of 350,000 active. AID 588473;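 active means activation of at least 50%, plus an integration ratio under a set limit after plate pattern correction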
HNF4A DNA FP: change in binding of human HNF4 alpha to DNA; P41235; HNF4a-FITC DNA binding, fluorescence polarization, 1 h; activity change, % at 10 µM; 0.3% of 360,000 active; AID 1224865; in the data active means activity change above about 30%, passing the limit was not always enough
TPT1 inh: C. albicans TPT1 enzyme inhibition; inhibition, % at 5 µM; recombinant caTPT1, FP RNA substrate dephosphorylation; AID 1962; 0.81% of 300,000 active;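 active means inhibition above the mean of all tested compounds plus 3 SD, set per screening campaign, cut at about 24% in these data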
IDE cell activ: activators of human insulin-degrading enzyme in cells | 0.073% of 340,000 active | activation, % at 5.96 µM | HEK cells, FAbeta-B cleavage, fluorescence polarization; 0% vehicle, 100% cell-free pure enzyme wells | AID 493087 | P14735;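 active means activation above the mean of all tested compounds plus 3 SD, set per screening campaign, cut at about 17% in these data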
caTPT1 confirm: confirmation of Candida albicans TPT1 inhibitors. AID 2149. shares compounds with TPT1 inh. 74% of 2,400 active. recombinant caTPT1, fluorescence polarization, RNase T1 coupled. inhibition, % at 5 µM;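 active means inhibition above the primary screen limit, the mean inhibition of all tested compounds plus 3 SD, cut at about 25% in these data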
RNase T1 counter: counter-screen for TPT1 inhibitors: inhibitors of Aspergillus oryzae RNase T1. inhibition, % at 5 µM. 83% of 2,400 active. RNase T1 cleavage, fluorescence polarization, 1536-well. shares compounds with TPT1 inh;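 active means inhibition above the solvent-only control well mean plus 3 SD, limit set per screening run, cut at about 23% in these data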;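 further: inhibitors block cleavage so intact labeled substrate keeps polarization high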
IDE inh confirm: confirmation of human insulin-degrading enzyme inhibitors in cells; shares compounds with IDE cell inh; HEK cells, FAbetaB cleavage, fluorescence polarization; 51% of 1,200 active; inhibition, % at 5.59 µM;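 active means mean inhibition across triplicate wells above the cutoff set by the earlier primary insulin-degrading enzyme screen, cut at about 16% in these data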
HEK293 tox: HEK cell cytotoxicity, counter-screen for IDE inhibitors. inhibition, % at 5.59 µM. 28% of 1,200 active. AID 449730. HEK293 cytotoxicity, ATP luminescence. shares compounds with IDE cell inh; in the data active means inhibition above about 22%
A number is an active result; . = inactive; / = not tested or not shown; + = active, no number.

SMILES | IDE cell inh | CRFBP-R2 agonist | HNF4A DNA FP | TPT1 inh | IDE cell activ | caTPT1 confirm | RNase T1 counter | IDE inh confirm | HEK293 tox
COc1ccccc1NS(=O)(=O)c1cc([N+](=O)[O-])ccc1N/N=C/c1c(C)[nH]c2ccccc12 | . | . | 57.3 | 101.2 | . | 103.8 | 106.9 | / | /
O=C1/C(=C/c2ccc(O)cc2)SC(=S)N1CC1CCCO1 (configuration not stated) | 87 | . | 91 | 75 | . | 81 | 83 | 167 | .
NC(=O)c1ccccc1NC(=O)COC(=O)C1(c2ccccc2)CC1 | . | . | . | . | . | / | / | / | /
O=C1/C(=C\c2ccc(O)cc2)SC(=S)N1Cc1ccccc1 | 77 | . | 94 | 75 | . | 83 | 84 | 137 | .
O=C(NN1C(=O)/C(=C/C=C/c2ccccc2)SC1=S)c1ccncc1 | 25 | . | 79 | 131 | . | 35 | 47 | . | .
Cc1ccc(C2=NOC(=O)/C2=C\C=C\c2ccccc2)cc1 | / | . | . | / | . | / | / | / | /
COC(=O)CN1C(=O)N/C(=C/c2ccccc2OC)C1=O | . | . | . | . | . | / | / | / | /
O=C1OC(c2cccs2)=N/C1=C\c1ccc(-c2cccc(Cl)c2)o1 | . | . | . | 40 | . | 166 | 171 | / | /
COc1cc(C2CC(c3cccnc3)=NN2c2ccc(F)cc2)cc(OC)c1OC (configuration not stated) | . | . | . | . | . | / | / | / | /
C=CCN1C=CC(=C/C=C(/C#N)C(=O)OCC)C=C1 | 44 | 71 | . | 176 | . | 187 | 173 | 63 | .
C/C(=N\Nc1ccc([N+](=O)[O-])cc1)c1cc2ccccc2o1 | 18 | 53 | 56 | 111 | . | 111 | 113 | . | .
Cc1ccc(N=C2NC(=O)/C(=C/c3cn(C)c4ccccc34)S2)cc1C | 19 | 64 | 65 | 117 | . | 121 | 125 | 52 | .
COc1ccc(/C=C2\C(=O)NC(=S)N2C(=O)c2ccc(F)cc2)cc1 | 37 | . | 72 | 148 | . | 156 | 145 | 59 | .
CN1CCS/C1=C/C=C1\SC(=S)N(CC(=O)O)C1=O | 60 | 149 | . | 169 | . | 180 | 167 | 75 | .
COc1ccc(CNC(=O)Nc2nc(C(N)Cc3ccc(C(F)(F)F)cc3)cs2)cc1 (configuration not stated) | / | / | . | / | / | / | / | / | /
CCN(CC)c1ccc(/C=C2\C(=N)N3N=C(CC(=O)N4CCOCC4)SC3=NC2=O)cc1 | 20 | 109 | . | 137 | . | 174 | 164 | 36 | .
Cc1nnc(SCC(=O)c2c[nH]c3ccccc23)n1C1CC1 | . | . | . | / | . | / | / | / | /
CCS(=O)(=O)c1ccc2oc(=O)c(/C=C(\O)c3ccc(Cl)cc3)nc2c1 | . | . | . | . | . | / | / | / | /
CC(=O)c1ccc(S(=O)(=O)NC2CC(=O)N(c3ccc(C)c(C)c3)C2)cc1 (configuration not stated) | . | . | . | . | . | / | / | / | /
Cc1[nH]c2ccccc2c1/C=N/Nc1ccc([N+](=O)[O-])cc1 | . | 121.4 | 67.8 | 94.6 | . | 100.0 | 101.9 | / | /
O=C(NN1C(=O)/C(=C/c2ccc(O)cc2)SC1=S)c1ccccc1O | 103 | . | 106 | 55 | . | 65 | 72 | 120 | .
CCN(CC)c1ccc2cc(C=O)c(=O)oc2c1 | 91 | . | . | 121 | . | 102 | 101 | 67 | .
CC(C)(C)CC(C)(C)NC(=S)Nc1ccc2nc(-c3ccccn3)c(-c3ccccn3)nc2c1 | . | . | . | . | . | / | / | / | /
COc1ccc(/C=c2\s/c(=C/C(=O)c3ccc(C)cc3)[nH]c2=O)c(OC)c1 | 88 | 123 | . | 67 | . | 28 | 37 | 112 | .
Oc1[nH]c(=S)sc1/C=C1\C(c2ccccc2)=Nc2ccccc21 | 18 | . | 95 | 138 | . | 130 | 136 | . | .
SMILES | IDE cell inh | CRFBP-R2 agonist | HNF4A DNA FP | TPT1 inh | IDE cell activ | caTPT1 confirm | RNase T1 counter | IDE inh confirm | HEK293 tox
Cc1cccc(NC(=O)CSCC(=O)Nc2cccc3ncccc23)c1 | . | . | . | . | . | / | / | / | /
CCOC(=O)CN1C(=O)S/C(=C/c2ccc(N3CCCCC3)o2)C1=O | 19 | . | . | + | . | 180 | 167 | 69 | .
COc1cc(/C=C2\SC(=S)N(NC(=O)c3ccccc3O)C2=O)ccc1O | 120 | . | 41 | 31 | . | 34 | 47 | 113 | .
CCOC(=O)C1=C(c2ccccc2)NC(=O)NC1c1cc(Cl)c(O)c(OC)c1 (configuration not stated) | . | . | . | . | . | / | / | / | /
Cc1ccc(C(C(=O)NC2CCCCC2)N(Cc2cccnc2)C(=O)c2csnn2)cc1 (configuration not stated) | . | . | . | . | . | / | / | / | /
O=C(CCC(=O)OCCOc1ccccc1)OCCOc1ccccc1 | / | / | . | / | / | / | / | / | /
CC(=O)OC1COC(OC2C(O)C(C)OC(OC3C(OC4CCC5(C)C(CCC6(C)C5CC=C5C7CC(C)(C)CCC7(C(=O)O)CCC56C)C4(C)CO)OCC(O)C3O)C2O)C(O)C1OC(C)=O (configuration not stated) | . | / | / | . | / | / | / | / | /
CCOC(=O)C(=O)N1CCN(c2nc(-c3ccc(Cl)cc3)cs2)CC1 | . | . | . | . | . | / | / | / | /
CCN(CC)c1ccc2cc(C(C)=O)c(=O)oc2c1 | 35 | 361 | / | 131 | . | 109 | 109 | 18 | .
Cc1cc(C)nc(SCC(=O)c2ccc(F)cc2F)n1 | . | . | . | . | . | / | / | / | /
O=C1CCC/C(=N/NC(=O)c2sc3ccccc3c2Cl)C1 | 26 | 53 | . | 98 | . | 110 | 108 | 27 | .
CN(C)c1ccc(/C=C2\SC(N3CCCCC3)=NC2=O)cc1 | 16 | 51 | . | 106 | . | 116 | 116 | 27 | .
C=CCOC(=O)C1=C(C)OC(N)=C(C#N)C1c1ccoc1 (configuration not stated) | 45 | . | . | 62 | . | 59 | 74 | 40 | .
Cc1oc(C)c2c(=O)ccc3c(c12)OC(N)=C(C#N)C3c1ccccc1Cl (configuration not stated) | 30 | . | . | 29 | . | 48 | 56 | 26 | .
CCn1ncc(Cl)c1C(=O)NC(=S)Nc1ccccc1Br | . | . | . | . | . | / | / | / | /
CCOC(=O)/C(C#N)=C/C=C1/C=CC=CN1C | . | . | . | . | . | / | / | / | /
COc1ccc(NC(=O)CN(C)C(=O)c2ccc(-c3ccccc3Cl)o2)cc1 | . | . | . | . | . | / | / | / | /
Nc1c(C=C2C=CC(=O)C=C2)c(=O)nc2sc(CC(=O)N3CCCC3)nn12 | . | . | . | . | . | / | / | / | /
CC1CCN(C(=O)CNC(=O)CNC(=O)Cc2ccccc2)CC1 | . | . | . | . | . | / | / | / | /
COc1cc(/C=C(\C#N)C(=O)Nc2ccccn2)ccc1O | . | . | . | 33.9 | . | 57.2 | 63.5 | / | /
